Values joined by “and” are separate entries in the source; they are usually repeats but may differ in a detail not shown here. Equal values may be shown once. Some structures have more than one record in an assay (separate samples or runs), and their calls can disagree. Active and inactive are the calls of the source. The calls were made as follows: active = hit-call score of the fitted dose curve at least 0.9, where 1 is the maximum; inactive = score below 0.9.

Drawing on PubChem BioAssay (EPA / NIEHS), this text covers AC50 and outcome for 18 compounds.

Read-out in experiment [1]: Urokinase-type plasminogen activator receptor (uPAR), PLAUR (gene 5329)
The experiment in a line: BSK_4H_uPAR: BioMAP Diversity Plus: 4H Assay for Urokinase-type plasminogen activator receptor (uPAR) Biomarker Activity (AID 2283030). The conditions noted are these: primary human endothelial cells (HUVEC); actives raise or lower the signal. Put shortly:
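Endpoint derived via bidirectional curve fitting against DMSO baseline; readout was ELISA detection of uPAR on umbilical vein endothelial cells at 24 h post-treatment, with SRB-stained parallel cultures assessing cytotoxicity.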

Read-out in experiment [2]: Vascular endothelial growth factor receptor 2 (Homo sapiens) (UniProt P35968)
The experiment in a line: BSK_4H_VEGFRII: BioMAP Diversity Plus: 4H Assay for Vascular endothelial growth factor receptor 2 (VEGFR2) Biomarker Activity (AID 2283031).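 As to AC50: cell-surface VEGFR2 protein level quantified by ELISA.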 The conditions noted are these: primary human endothelial cells (HUVEC); actives raise or lower the signal. Put shortly: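 In this multiplexed HUVEC system, biomarker ELISA was performed after 24 h chemical exposure. Parallel SRB staining (TCA fixation, 560 nm) tracked cytotoxicity; DMSO served as baseline.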

Read-out in experiment [3]: Human Leukocyte Antigen - DR isotype (HLADR), HLA-DRA (gene 3122)
The experiment in a line: BSK_BE3C_HLADR: BioMAP Diversity Plus: BE3C Assay for Human Leukocyte Antigen - DR isotype (HLADR) Biomarker Activity (AID 2283032). The conditions noted are these: primary human bronchial epithelial cells; actives raise or lower the signal. Summed up: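 Chemicals are dosed onto BE3C bronchial epithelial cultures of human origin and left 24 h. HLA-DR is then measured by ELISA, and the endpoint is fitted in both directions using DMSO as the activity baseline.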

Read-out in experiment [4]: Vascular cell adhesion molecule 1 (VCAM1), VCAM1 (gene 7412)
The experiment in a line: BSK_4H_VCAM1: BioMAP Diversity Plus: 4H Assay for Vascular cell adhesion molecule 1 (VCAM1) Biomarker Activity (AID 2283033).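 As to outcome: cell-surface VCAM-1 protein measured by ELISA.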 The conditions noted are these: primary human endothelial cells (HUVEC); actives raise or lower the signal. Put shortly:
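Chemicals are added to primary human umbilical vein endothelial cells. After 24 h, VCAM-1 levels are measured by ELISA. Values come from bidirectional fitting referenced to DMSO.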

Read-out in experiment [5]: Interferon-gamma inducible Protein 10 (IP10), CXCL10 (gene 3627)
The experiment in a line: BSK_BE3C_IP10: BioMAP Diversity Plus: BE3C Assay for Interferon-gamma inducible Protein 10 (IP10) Biomarker Activity (AID 2283034). The settings on record: primary human bronchial epithelial cells; actives raise or lower the signal. Summed up:
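IP-10 quantified by ELISA serves as the endpoint. Cells: primary human bronchial epithelium, read 24 h after compound addition. Activity is derived by bidirectional fitting with DMSO as negative control.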

Read-out in experiment [6]: Monokine induced gamma interferon (MIG), CXCL9 (gene 4283)
Put plainly: BSK_BE3C_MIG: BioMAP Diversity Plus: BE3C Assay for Monokine induced gamma interferon (MIG) Biomarker Activity (AID 2283035).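 As to outcome: MIG protein measured by ELISA in BE3C cultures after 24 h of dosing.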 The conditions noted are these: primary human bronchial epithelial cells; actives raise or lower the signal. Summed up:
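hu bronchial epithelial 1° cells, 24 h cpd; MIG by ELISA; bidirectional fit, DMSO = baseline.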

Read-out in experiment [7]: urokinase plasminogen activator (uPA), PLAU (gene 5328)
The experiment in a line: BSK_BE3C_uPA: BioMAP Diversity Plus: BE3C Assay for urokinase plasminogen activator (uPA) Biomarker Activity (AID 2283038).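 As to outcome: uPA protein level quantified by ELISA in cell cultures; uPA read one day after compound addition.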 The settings on record: primary human bronchial epithelial cells; actives raise or lower the signal. Summed up: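 Using confluent primary human lung bronchial epithelial cultures, we dosed chemicals, waited 24 h, then ran a uPA ELISA, fitting bidirectionally against DMSO.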

Read-out in experiment [8]: Urokinase-type plasminogen activator receptor (uPAR), PLAUR (gene 5329)
The experiment in a line: BSK_BE3C_uPAR: BioMAP Diversity Plus: BE3C Assay for Urokinase-type plasminogen activator receptor (uPAR) Biomarker Activity (AID 2283039).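 As to outcome: uPAR protein level measured by ELISA on the cells; cells exposed to compound for one day before measurement.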 The settings on record: primary human bronchial epithelial cells; actives raise or lower the signal. Summed up:
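Steps: dose human primary bronchial epithelial cells, incubate 24 h, measure uPAR by ELISA, then fit gain- or loss-of-signal response bidirectionally relative to DMSO.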

Read-out in experiment [9]: Plasminogen activator inhibitor-1 (PAI1), SERPINE1 (gene 5054)
The experiment in a line: BSK_BE3C_PAI1: BioMAP Diversity Plus: BE3C Assay for Plasminogen activator inhibitor-1 (PAI1) Biomarker Activity (AID 2283037). The settings on record: primary human bronchial epithelial cells; actives raise or lower the signal. Put shortly: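 Values derive from bidirectional fitting against DMSO baseline of PAI-1 levels, measured by ELISA in human bronchial epithelial cells 24 h after compound addition.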

Read-out in experiment [10]: Transforming growth factor beta 1 (TGFb1), TGFB1 (gene 7040)
Put plainly: BSK_BE3C_TGFb1: BioMAP Diversity Plus: BE3C Assay for Transforming growth factor beta 1 (TGFb1) Biomarker Activity (AID 2283036;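 also: TGF-b1 protein level measured by ELISA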). The settings on record: primary human bronchial epithelial cells; actives raise or lower the signal. Put shortly:
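Bronchial epithelial primary cells are treated with test chemical, then TGF-b1 is quantified by ELISA after 24 hours. Values derive from bidirectional fitting against DMSO, with cytotoxicity checked by SRB staining in parallel cultures.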

In the case of `CCN=C1C=CC(=C(c2ccc(N(CC)CC)cc2)c2ccc(N(CC)CC)cc2)c2ccccc21`, the AC50 is 4.99 µM (active) and 2.26 µM (active) in experiment [1]; 1.85 µM (active) and 1.69 µM (active) in [3]; 2.13 µM (active) and 2.05 µM (active) in experiment [4]; 2.46 µM (active) and 2.22 µM (active) in experiment [5]; 2.48 µM (active) and 2.92 µM (active) in experiment [6]; 2.03 µM (active) in experiment [7]. For the same compound, the AC50 in [8] was 1.93 µM (active) and 1.74 µM (active). For the same compound, the result in [2] and in experiment [7] was inactive.
Take `OC(O)C(F)(F)C(F)(F)F`: the outcome in experiment [1], in [2], in experiment [3], in experiment [4], in [5] and in experiment [6] was inactive. For the same compound, the outcome in experiment [7] and in [8] was inactive.
As for `O=C(O)C(F)(F)C(F)(F)C(F)(F)C(F)(F)C(F)(F)C(F)(F)C(F)F`, the outcome in experiment [1], in experiment [2], in [3], in experiment [4], in experiment [5] and in experiment [6] was inactive. For the same compound, the outcome in experiment [9], in experiment [7] and in experiment [8] was inactive.
Regarding `CN(C(=O)C(F)(F)C(F)(F)C(F)(F)F)[Si](C)(C)C`, the result in experiment [1], in [2], in experiment [3], in experiment [4], in [5] and in experiment [6] was inactive. Further, the result in experiment [7] and in experiment [8] was inactive.
With `CO[Si](C)(CCC(F)(F)C(F)(F)C(F)(F)C(F)(F)C(F)(F)C(F)(F)F)OC`, the result in [1], in [2], in [3], in experiment [4], in experiment [5] and in [6] was inactive. Besides, the outcome in experiment [7] and in experiment [8] was inactive.
For `C=C(C)C(=O)OCC(F)(F)C(F)(F)C(F)(F)C(F)F`, the result in [1], in experiment [2], in [3], in [4], in experiment [5] and in experiment [6] was inactive. Moreover, the outcome in experiment [7] and in experiment [8] was inactive.
Turning to `OCC(F)(F)C(F)(F)C(F)(F)C(F)(F)C(F)(F)C(F)(F)C(F)(F)C(F)(F)CO`, the outcome in [1], in experiment [2] and in experiment [7] was inactive. In addition, the AC50 in experiment [3] was 30 µM (active) and 31.7 µM (active); in experiment [4], 30 µM (active) and 24.8 µM (active); in experiment [5] it was 38 µM (active) and 30.8 µM (active); in [6], 43 µM (active) and 46.6 µM (active); in experiment [9], 37.4 µM (active) and 30 µM (active); in [8] it was 43.7 µM (active) and 40.9 µM (active).
In the case of `COC(F)(C(F)F)C(F)(F)F` (centres undefined), the outcome in experiment [1], in experiment [2], in [3], in experiment [4], in experiment [5] and in [6] was inactive. The outcome in [9], in experiment [7] and in experiment [8] was inactive.
Turning to `O=C(O)CCC(F)(F)C(F)(F)C(F)(F)F`, the outcome in experiment [1], in experiment [2], in experiment [3], in [4], in [5] and in experiment [6] was inactive. The result in experiment [7] and in experiment [8] was inactive.
For `NC(=O)C(F)(F)C(F)(F)C(F)(F)C(F)(F)C(F)(F)C(F)(F)C(F)(F)F`, the outcome in [1], in [2], in experiment [3], in experiment [4], in experiment [5] and in [6] was inactive. Also, the outcome in experiment [9], in experiment [7] and in experiment [8] was inactive.
As for `O=C(O)C(F)(F)C(F)(F)C(F)(F)OC(F)(F)F`, the result in experiment [1], in experiment [2], in experiment [3], in experiment [4], in experiment [5] and in experiment [6] was inactive. Also, the outcome in [7] and in [8] was inactive.
Consider `O=C(F)C1(F)C(F)(F)C(F)(F)C(F)(F)C(F)(F)C1(F)F`, for which the outcome in experiment [1], in experiment [2], in experiment [3], in experiment [4], in [5] and in experiment [6] was inactive. For the same compound, the outcome in experiment [7] and in [8] was inactive.
Regarding `O=C(O)C(F)(F)C(F)(F)C(F)(F)C(=O)O`, the result in experiment [1], in experiment [2], in experiment [3], in [4], in [5] and in experiment [6] was inactive. Moreover, the result in experiment [7] and in [8] was inactive.
Regarding `NCC(F)(F)C(F)(F)C(F)(F)C(F)(F)C(F)(F)C(F)(F)C(F)(F)C(F)(F)F`, the outcome in experiment [1], in experiment [2], in [3], in [4], in [5] and in [6] was inactive. For the same compound, the outcome in experiment [7] and in experiment [8] was inactive.
With `CCOC(C=C(C)CCC=C(C)C)OCC`, the concentration at half-maximal activity (AC50) was 35.2 µM (active) in experiment [1] and 31.5 µM (active) in [4]. The outcome in experiment [3], in experiment [5], in [6], in experiment [10], in [7] and in experiment [8] was inactive.
Consider `OCCCC(F)(F)C(F)(F)C(F)(F)C(F)(F)C(F)(F)C(F)(F)C(F)(F)C(F)(F)F`, for which the half-maximal activity concentration (AC50) in experiment [1] is 31 µM (active) and 43.6 µM (active); in experiment [2], 53.5 µM (active) and 36.8 µM (active); in [3], 44.6 µM (active) and 49.9 µM (active); in experiment [4] it was 31.2 µM (active) and 45.1 µM (active); in experiment [5], 32.3 µM (active) and 37.7 µM (active); in experiment [6] it was 56.5 µM (active) and 53.4 µM (active). The AC50 is 55.2 µM (active) in experiment [7]; 49.4 µM (active) and 54.6 µM (active) in experiment [8].
On to `O=S(=O)(O)CCC(F)(F)C(F)(F)C(F)(F)C(F)(F)F`, for which the outcome in experiment [1], in [2], in experiment [3], in [4], in [5] and in experiment [6] was inactive. Also, the result in [7] and in experiment [8] was inactive.
Take `O=S(=O)(OCC(F)(F)F)C(F)(F)C(F)(F)C(F)(F)C(F)(F)F`: the outcome in experiment [1], in experiment [2], in experiment [3], in experiment [4], in experiment [5] and in experiment [6] was inactive. The result in experiment [7] and in [8] was inactive.
